According to PubChem BioAssay (NCI):
The panel holds about 83,000 compounds, 20% with a hit somewhere; the sample as a whole holds those more often.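 Values shown are percent growth following 48 h exposure of cells in 96-well plates to a single concentration of compound; below 10 was considered active.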 The source made the active and inactive calls.

tested on: K-562 leukemia; test: NCI-60 one-dose screen, 48 h (100 = growth as untreated, 0 = no growth, -100 = all killed); settings: 10 µM unless noted

| Structure (SMILES) | growth |
| --- | --- |
| CCN(CC)CCOc1ccc(/C(=C(\C)c2ccc(F)c(OC)c2)c2ccc(Cl)cc2)cc1 | -7.49% (active) |
| O[C@H]1CO[C@H]2[C@@H]1OC[C@@H]2Oc1ccc(Nc2ccnc(Nc3ccc(O[C@H]4CO[C@H]5[C@@H]4OC[C@@H]5O)c(Cl)c3)n2)cc1Cl | 5.05% (active) |
| CC(=O)Nc1ccc(-c2cc3c(NCc4ccc(F)cc4)ncnc3s2)cc1 | 86.8% (inactive) |
| C/C(Cc1ccc(Cl)cc1)=C(/c1ccc(Cl)cc1)c1ccc(OCCN(C)C)cc1 | -4.72% (active) |
| C=C1C(=O)O[C@H]2[C@H]1CC/C(COC(=O)/C=C\C(=O)NCc1ccc(Cn3c(=O)sn(CCCC)c3=O)cc1)=C\CC[C@@]1(C)O[C@@H]21 | 0.287% (active) |
| Cc1nc(Nc2cccc(NC(=O)Nc3ccc(Cl)cc3)c2)c2ccccc2n1 | 67.6% (inactive) |
| COc1ccc(/C=C2\COc3ccc(O)c(O)c3C2=O)c(OC)c1 | 14% (inactive) |
| CCN(CC)CCOc1ccc(/C(=C(\C)c2ccc(OC)c(F)c2)c2ccc(Cl)cc2)cc1 | 19% (inactive) |
| C=C1C(=O)O[C@H]2[C@H]1CC/C(COC(=O)/C=C\C(=O)NCc1ccc(Cn3c(=O)sn(-c4ccc(C#N)cc4)c3=O)cc1)=C\CC[C@@]1(C)O[C@@H]21 | -8.61% (active) |
| CN(C)CCN1C(=O)c2cccc3c(-c4ccc(-c5nc6c7ccccc7c7ccccc7c6[nH]5)cc4)ccc(c23)C1=O | 28.5% (inactive) |
| c1ccc([P+](CCCc2n(Cc3ccc4ccccc4c3)c3ccccc3[n+]2Cc2ccc3ccccc3c2)(c2ccccc2)c2ccccc2)cc1 | 23.7% (inactive) |
| CCCCS(=O)(=O)Oc1ccc(-c2nc(C)c(C(=O)OCC)s2)cc1C=O | 13.7% (inactive) |
| CCCCN(Cc1ccc(C(=O)NO)cc1)C(=O)Nc1ccc(OCCCCCCCCCn2cc(CCCCC(=O)N[C@H](C(=O)N3C[C@H](O)C[C@H]3C(=O)NCc3ccc(-c4scnc4C)cc3)C(C)(C)C)nn2)cc1 | 16.2% (inactive) |
| COc1ccc(/C(C)=C(\c2ccc(Cl)cc2)c2ccc(OCCN3CCCCCC3)cc2)cc1F | 1.96% (active) |
| C=C1C(=O)O[C@H]2[C@H]1CC/C(COC(=O)/C=C\C(=O)NCc1ccc(Cn3c(=O)sn(-c4ccc(Cl)cc4)c3=O)cc1)=C\CC[C@@]1(C)O[C@@H]21 | -20.5% (active) |
| O[C@H]1CO[C@H]2[C@@H]1OC[C@@H]2Oc1ccc(Nc2nc(Nc3ccc(F)c(Cl)c3)ncc2F)cc1Cl | 115% (inactive) |
| O=C(CCc1nc(-c2cccc(Cl)c2)no1)Nc1ccccn1 | 87.5% (inactive) |
| COc1ccc(Cn2cnc3cc(C(=O)Nc4cccc5ccccc45)ccc32)c(OC)c1 | 1.36% [30 µM] (active) |
| Cc1nc(Nc2ccc(N)cc2)c2ccccc2n1 | 74.5% (inactive) |
| COc1cccc(/C=C2\COc3ccc(O)cc3C2=O)c1OC | 5.8% (active) |
| CC(C)c1ccc(NC(=O)Cc2ccc(Nc3ncnc4cc(-c5cnn(CCN(C)C)c5)ccc34)cc2)cc1 | -34.9% [30 µM] (active) |
| O=C1c2cccc3c(-c4ccc(-c5nc6c7ccccc7c7ccccc7c6[nH]5)cc4)ccc(c23)C(=O)N1CCN1CCNCC1 | -10.2% (active) |
| O=C1/C(=C/c2ccc([N+](=O)[O-])cc2)COc2ccc(O)c(O)c21 | 5.31% (active) |
| Cn1ccnc1C(=O)/C=C/c1ccc(C(=O)Nc2ccc(S(F)(F)(F)(F)F)cc2)cc1 | 2.18% (active) |
| COc1ccc(OC)c(C(=O)Nc2cccc(-c3cc(=O)c4ccccc4o3)c2)c1 | 90.1% (inactive) |
| C=C1C(=O)O[C@H]2[C@H]1CC/C(COC(=O)/C=C\C(=O)NCc1ccc(Cn3c(=O)sn(CCCI)c3=O)cc1)=C\CC[C@@]1(C)O[C@@H]21 | -10.1% (active) |

tested on: MALME-3M melanoma; test: as above; settings: 10 µM unless noted

| Structure (SMILES) | growth |
| --- | --- |
| CCCCC1COc2cccc3c(SCC(=O)N(C)c4cccc(Cl)c4)cc[n+]1c23 (stereo not given) | 104% (inactive) |
| COc1ccc(-c2c(N)n[nH]c2-c2ccccc2O)cc1OC | 62.8% (inactive) |
| CCOC(=O)c1sc(-c2ccc(OS(=O)(=O)c3ccc(C(C)(C)C)cc3)c(C=O)c2)nc1C | 45.1% (inactive) |
| Cc1nc(Nc2ccc(NC(=S)Nc3ccccc3)cc2)nc2nc(Nc3ccc(S(=O)(=O)O)cc3)[nH]c(=O)c12 | 104% (inactive) |
| COc1ccc(/C=C2\COc3ccc(O)cc3C2=O)c(OC)c1 | 60.9% (inactive) |
| COc1ccc(/C(C)=C(\c2ccc(Cl)cc2)c2ccc(OCCCN(C)C)cc2)cc1F | 17.2% (inactive) |
| Cc1nc(Nc2ccc(NC(=S)Nc3ccccc3)cc2)c2ccccc2n1 | 99.5% (inactive) |
| C=C1C(=O)O[C@H]2[C@H]1CC/C(COC(=O)/C=C\C(=O)NCc1ccc(Cn3c(=O)sn(-c4ccc(OC)cc4)c3=O)cc1)=C\CC[C@@]1(C)O[C@@H]21 | -92% (active) |
| CN(C)CCn1cc(-c2ccc3c(Nc4ccc(CC(=O)Nc5cccc(F)c5)cc4)ncnc3c2)cn1 | -92% [30 µM] (active) |
| COc1cc(/C=C/c2nc(Nc3ccc(S(=O)(=O)Nc4cc(C)on4)cc3)c3ccccc3n2)ccc1O | 62.6% (inactive) |
| COc1ccc(/C(C)=C(\c2ccc(Cl)cc2)c2ccc(OCCN3CCCC3)cc2)cc1F | -38.2% (active) |
| Cc1nc(Nc2ccc(S(=O)(=O)Nc3cc(C)on3)cc2)c2ccccc2n1 | 93.2% (inactive) |
| COc1ccc(OC)c(/C=C2\COc3ccc(O)cc3C2=O)c1 | 81.9% (inactive) |
| CCN(CC)CCOc1ccc(/C(=C(\C)c2ccc(F)c(OC)c2)c2ccc(Cl)cc2)cc1 | -81.6% (active) |
| O[C@H]1CO[C@H]2[C@@H]1OC[C@@H]2Oc1ccc(Nc2ccnc(Nc3ccc(O[C@H]4CO[C@H]5[C@@H]4OC[C@@H]5O)c(Cl)c3)n2)cc1Cl | 13.2% (inactive) |
| CC(=O)Nc1ccc(-c2cc3c(NCc4ccc(F)cc4)ncnc3s2)cc1 | 59.5% (inactive) |
| C/C(Cc1ccc(Cl)cc1)=C(/c1ccc(Cl)cc1)c1ccc(OCCN(C)C)cc1 | 37.1% (inactive) |
| C=C1C(=O)O[C@H]2[C@H]1CC/C(COC(=O)/C=C\C(=O)NCc1ccc(Cn3c(=O)sn(CCCC)c3=O)cc1)=C\CC[C@@]1(C)O[C@@H]21 | -93.3% (active) |
| Cc1nc(Nc2cccc(NC(=O)Nc3ccc(Cl)cc3)c2)c2ccccc2n1 | 87.3% (inactive) |
| COc1ccc(/C=C2\COc3ccc(O)c(O)c3C2=O)c(OC)c1 | 32.9% (inactive) |

| Structure (SMILES) | growth |
| --- | --- |
| CCN(CC)CCOc1ccc(/C(=C(\C)c2ccc(OC)c(F)c2)c2ccc(Cl)cc2)cc1 | 55.9% (inactive) |
| C=C1C(=O)O[C@H]2[C@H]1CC/C(COC(=O)/C=C\C(=O)NCc1ccc(Cn3c(=O)sn(-c4ccc(C#N)cc4)c3=O)cc1)=C\CC[C@@]1(C)O[C@@H]21 | -95% (active) |
| CN(C)CCN1C(=O)c2cccc3c(-c4ccc(-c5nc6c7ccccc7c7ccccc7c6[nH]5)cc4)ccc(c23)C1=O | 110% (inactive) |
| c1ccc([P+](CCCc2n(Cc3ccc4ccccc4c3)c3ccccc3[n+]2Cc2ccc3ccccc3c2)(c2ccccc2)c2ccccc2)cc1 | 65.2% (inactive) |
| CCCCS(=O)(=O)Oc1ccc(-c2nc(C)c(C(=O)OCC)s2)cc1C=O | 75.1% (inactive) |
| CCCCN(Cc1ccc(C(=O)NO)cc1)C(=O)Nc1ccc(OCCCCCCCCCn2cc(CCCCC(=O)N[C@H](C(=O)N3C[C@H](O)C[C@H]3C(=O)NCc3ccc(-c4scnc4C)cc3)C(C)(C)C)nn2)cc1 | 23.8% (inactive) |
| COc1ccc(/C(C)=C(\c2ccc(Cl)cc2)c2ccc(OCCN3CCCCCC3)cc2)cc1F | -3.61% (active) |
| C=C1C(=O)O[C@H]2[C@H]1CC/C(COC(=O)/C=C\C(=O)NCc1ccc(Cn3c(=O)sn(-c4ccc(Cl)cc4)c3=O)cc1)=C\CC[C@@]1(C)O[C@@H]21 | -93.1% (active) |
| O[C@H]1CO[C@H]2[C@@H]1OC[C@@H]2Oc1ccc(Nc2nc(Nc3ccc(F)c(Cl)c3)ncc2F)cc1Cl | 100% (inactive) |
| O=C(CCc1nc(-c2cccc(Cl)c2)no1)Nc1ccccn1 | 91.7% (inactive) |
| COc1ccc(Cn2cnc3cc(C(=O)Nc4cccc5ccccc45)ccc32)c(OC)c1 | 38.2% [30 µM] (inactive) |
| Cc1nc(Nc2ccc(N)cc2)c2ccccc2n1 | 97.6% (inactive) |
| COc1cccc(/C=C2\COc3ccc(O)cc3C2=O)c1OC | 73.9% (inactive) |
| CC(C)c1ccc(NC(=O)Cc2ccc(Nc3ncnc4cc(-c5cnn(CCN(C)C)c5)ccc34)cc2)cc1 | -88.7% [30 µM] (active) |
| O=C1c2cccc3c(-c4ccc(-c5nc6c7ccccc7c7ccccc7c6[nH]5)cc4)ccc(c23)C(=O)N1CCN1CCNCC1 | 85.4% (inactive) |
| O=C1/C(=C/c2ccc([N+](=O)[O-])cc2)COc2ccc(O)c(O)c21 | -44.2% (active) |
| Cn1ccnc1C(=O)/C=C/c1ccc(C(=O)Nc2ccc(S(F)(F)(F)(F)F)cc2)cc1 | 59.6% (inactive) |
| COc1ccc(OC)c(C(=O)Nc2cccc(-c3cc(=O)c4ccccc4o3)c2)c1 | 83.3% (inactive) |
| C=C1C(=O)O[C@H]2[C@H]1CC/C(COC(=O)/C=C\C(=O)NCc1ccc(Cn3c(=O)sn(CCCI)c3=O)cc1)=C\CC[C@@]1(C)O[C@@H]21 | -94.2% (active) |
